Data on 40 compounds can be found in PubChem BioAssay (Tox21).

Inconclusive results are not listed. Entries that show only a call come without a potency. Some structures have more than one record in an assay (separate samples or runs), and their calls can disagree. The source made the active and inactive calls. Calls come from the whole dose curve; as a rule, active = well fitted activation curve with a large enough effect in the repeat runs; inconclusive = weak or mixed curves; inactive = flat fitted curve, though single readings scatter.
Potency is the fitted concentration of half-maximal effect.

The experiment can be described thus: A CellTox Green Cytotoxicity Assay to monitor cytotoxicity in HEK293 cells - 32 hour (AID 1224881). Note: nearly all actives have a fitted effect of over 40% in size. As to conditions: CellTox Green fluorescence; series mostly up to 76.8 µM. An excerpt: National Center for Advancing Translational Sciences [NCATS]
NIH Chemical Genomics Center [NCGC]
U.S. Environmental Protection Agency [EPA]
National Institutes of Environmental Health Sciences [NIEHS]
National Toxicology Program [NTP]
Cell-based models are critical for drug discovery. Determining the natural cytotoxic effects resulting from test compounds is an essential research activity. A CellTox Green Cytotoxicity Assay to monitor cytotoxicity in real time of continues cell culture during 40 hours of the compound treatment was used to screen Tox21 10K library compounds in Hek293 cells. CellTox Green Cytotoxicity Assay is a nonlytic, homogeneous, biofluorescent method to measure cytotoxicity in cell culture after experimental manipulation. The assay system uses a proprietary asymmetric cyanine dye that is excluded from viable cells but preferentially stains the dead cell's DNA. […] Viable cells produce no appreciable increases in fluorescence. Therefore, the fluorescence signal produced by the binding interaction with dead cell DNA is proportional to cytotoxicity.
The mixture of Hek293 cell suspension and reagents were dispensed at 600cells/6 ul/well in 1536-well tissue culture treated black solid bottom plates using a Multidrop dispenser. After the assay plates were incubated at a 37 C/5% CO2 incubator for 5 hours, 23 nL of compounds dissolved in DMSO, positive and negative controls was transferred to the assay plate by a pintool work station. The plates were incubated at 37 C for 40 hours. The fluorescence intensity were measured at 0h, 8h, 16h, 24h, 32h and 40h time points using ViewLux plate reader during compound treatment.
Turning to `CCCCOP(=O)(CCCC)OCCCC`, the Potency entry was “inactive”. With `CCCCCCCCCCCCCC[P+](CCCCCC)(CCCCCC)CCCCCC` (tested in a mixture with another compound), the Potency is 13.8 µM (active).

Consider `CCCSP(=O)(OCC)SCCC`, for which the Potency entry was “inactive”. Under `O=c1oc2ccccc2c(O)c1Cc1c(O)c2ccccc2oc1=O` stands “inactive”; under `O=[N+]([O-])c1ccc(Oc2ccc(C(F)(F)F)cc2[N+](=O)[O-])cc1`, “inactive”; under `N#C/C=C/C#N`, “inactive”. As to `CC(=O)/C=C/c1ccc2c(c1)OCO2`, the Potency entry is “inactive”. Under `ClCCN1CCOCC1` stands “inactive”; under `O=c1[nH]c2ccccc2n1C1CCN(CCCC(c2ccc(F)cc2)c2ccc(F)cc2)CC1`, 49 µM (active) and inactive. As for `NC(=O)c1ccc(N)nc1`, the Potency entry is “inactive”. For `COC(=O)N(C(=O)N1CO[C@@]2(C(=O)OC)Cc3cc(Cl)ccc3C2=N1)c1ccc(OC(F)(F)F)cc1`, the Potency result was “inactive”. With `CCCCCCCCCCCCBr`, the Potency result was “inactive”.

Take `CCOC(=O)c1ccccc1S(=O)(=O)NC(=O)Nc1nc(Cl)cc(OC)n1`: the Potency is 54.9 µM (active). Under `O=C(Cl)c1ccc(Cl)cc1` stands “inactive”. In the case of `C=CC(=O)OCCCCOC(=O)C=C` it was 43.6 µM (active); in that of `ClC(Cl)=C(Cl)Cl`, “inactive”; in that of `C=CC(=O)N(C)C`, “inactive”. Under `Cc1cc(Cl)ccc1O[C@H](C)C(=O)O` stands “inactive”; under `C=COCCCl`, “inactive”; under `CCC[CH2][Sn]([CH2]CCC)([CH2]CCC)[O]C(=O)c1ccccc1`, 0.977 µM (active).

`COc1cc(N)c(Cl)cc1C(=O)NC1CN2CCC1CC2` (stereo not given): the Potency entry was “inactive”. Under `C[C@@H]1CC[C@@]2(OC1)O[C@H]1[C@@H](O)[C@H]3[C@@H]4CC[C@H]5C[C@@H](O[C@@H]6O[C@H](CO)[C@H](O[C@@H]7O[C@H](CO)[C@@H](O)[C@H](O[C@@H]8OC[C@@H](O)[C@H](O)[C@H]8O)[C@H]7O[C@@H]7O[C@H](CO)[C@@H](O)[C@H](O[C@@H]8O[C@H](CO)[C@@H](O)[C@H](O)[C@H]8O)[C@H]7O)[C@H](O)[C@H]6O)[C@H](O)C[C@]5(C)[C@H]4CC[C@]3(C)[C@H]1[C@@H]2C` stands 1.64 µM (active).

Take `Nc1c(Oc2ccccc2)cc(O)c2c1C(=O)c1ccccc1C2=O`: the Potency result is “inactive”.

For the compound `CCOCCOC(C)=O`, the Potency result is “inactive”. Under `CCCCCCCCc1ccc(O)cc1` stands 17.5 µM (active); under `CC(C)(C)c1cc([N+](=O)[O-])cc(C(C)(C)C)c1O`, “inactive”; under `CN(C)S(=O)(=O)N(SC(F)(Cl)Cl)c1ccccc1`, 4.9 µM (active).

For the compound `CS(=O)(=O)c1ccc(C(=O)C2C(=O)CCCC2=O)c([N+](=O)[O-])c1`, the Potency is 44.4 µM (active). Turning to `CN(C)[C@@H]1C(=O)C(C(N)=O)=C(O)[C@@]2(O)C(=O)C3=C(O)c4c(O)ccc(Cl)c4[C@@](C)(O)[C@H]3C[C@@H]12`, the Potency entry was “inactive”. Under `CC(c1ccc(O)cc1)c1ccc(O)cc1` stands “inactive”; under `CC(C)CBr`, “inactive”; under `O=C(Nc1ccc2[nH]ccc2c1)c1cc2cc(F)ccc2n1Cc1cccc(F)c1`, “inactive”. In the case of `N#CCCO` it was “inactive”. Under `O=C(NC(=O)c1c(F)cccc1F)Nc1cc(Cl)c(OC(F)(F)C(F)F)c(Cl)c1` stands “inactive”. As for `CC1(C)[C@H](C(=O)O[C@H](C#N)c2cccc(Oc3ccccc3)c2)[C@@H]1/C=C(\Cl)C(F)(F)F`, the Potency result is “inactive”.

For `O=c1ssc(Cl)c1Cl`, the Potency is 24.5 µM (active). For the compound `CCOc1cc(C(C)(C)C)ccc1C1COC(c2c(F)cccc2F)=N1` (stereo not given), the Potency entry was “inactive”. Regarding `CC(C)Oc1cccc(NC(=O)c2ccccc2C(F)(F)F)c1`, the Potency is 1.23 µM (active). `S=C=Nc1cccc2ccccc12`: the Potency result is “inactive”. In the case of `CC(=O)c1cc(C(C)(C)C)cc2c1CCC2(C)C` it was 38.9 µM (active).
